In all, about 13,000 compounds went through this assay and about 3,200 (25%) showed an effect of 50% or more. Some of the results follow.
tested on: P. falciparum stage V gametocytes; parameters: BacTiter-Glo ATP luminescence viability of purified stage V gametocytes in 384-well plates, per cent inhibition versus DMSO; conditions: 48 h, 5 µM; inhibitor

SMILES	% Inhibition [%]
O=C(/C=C/c1ccsc1)NC1CCC(CN2CCC(c3c[nH]c4ccccc34)CC2)CC1 (stereo not drawn) [TCMDC-140294]	-21.49
Cc1cccc2[nH]c(-c3cccc(-c4cccc(NC(=O)c5csnn5)c4)c3)nc12 [TCMDC-136904]	82.61
CC(C)(C)c1ccc(Cc2cccc3nc(N)nc(N)c23)cc1 [TCMDC-137821]	-51.22
c1cc2[nH]c(CCc3nc4cc(C5=NC6CCCCC6N5)ccc4[nH]3)nc2cc1C1=NC2CCCCC2N1 (stereo not drawn) [TCMDC-137238]	-12.99
O=C(Cc1ccc(Cl)cc1)Nc1cc(Cl)ccc1Cn1cnc(N2CCNCC2)cc1=O [TCMDC-134317]	-8.964
O=C(/C=C/c1ccc(Cl)c(Cl)c1)N1CCC(CN2CCC(Cc3nc4ccccc4[nH]3)CC2)CC1 [TCMDC-140119]	26.7
C[C@@H]1C[C@@H]([C@H](O)CC2CC(=O)NC(=O)C2)C(=O)[C@@H](C)C1 [TCMDC-125838]	50.08
CC(C)(C)c1ccc2nccc(Nc3cccc(O)c3)c2c1 [TCMDC-138884]	71.55
COc1ccc2c(NN=Cc3cccc(F)c3)cc(C)nc2c1 [TCMDC-142085]	106.9
COc1ccc(C2CC(=O)C3=C(C2)NC(C)=C(C(=O)OC(C)C)C3c2ccc(O)cc2)cc1OC (stereo not drawn) [TCMDC-125633]	43.1
CN1CCC(NC(=O)c2cc(Oc3ccc4c(c3)CCN4C(=O)Nc3cccc(C(F)(F)F)c3)ccn2)CC1 [TCMDC-141751]	51.02
COc1ccc(C=CC(=O)Nc2ccc(N3CCCC3)cc2)cc1 [TCMDC-125750]	-68.82
CC[C@H](C)CNC(=O)c1ccc(-c2cccc(CN3CCC(N4CCCC4)CC3)c2)nc1 [TCMDC-134222]	28.35
C=CCn1c(C)cc(C(=O)COc2ccc(S(=O)(=O)N3CCOCC3)cc2[N+](=O)[O-])c1C [TCMDC-124326]	33.1
CSc1cccc(Nc2nc3ccc(S(=O)(=O)NCC(C)C)cc3n2C(C)C(C)C)c1 (stereo not shown) [TCMDC-136235]	-38.43
CC(=O)C=C1CC(=O)N(C[C@@H](O)[C@H]2O[C@@H]3OC(C)(C)O[C@@H]3[C@H]2O)c2ccccc2N1 [TCMDC-138271]	11.95

From paper PMC4552634, “A New Set of Chemical Starting Points with Plasmodium falciparum Transmission-Blocking Potential for Antimalarial Drug Discovery” (PLoS ONE, 2015)
